Most compounds without a hit are left out; they make up all but 21% or so of the library.
Shiga toxin inh: blocks Shiga toxin action in Vero cells; Vero cells, Shiga toxin protein synthesis inhibition reporter; inhibition, % at 38.7 µM; 290,000 tested, 9.2% active; in the data active means inhibition mostly above about 28%, no sharp cut-off; inactive means mostly below about 43%; further: 0% is about no effect
Pf growth 96h: P. falciparum growth inhibition at 96 hours; 320,000 tested, 6.9% active; P. falciparum luciferase reporter growth, 96 h; Potency, µM (series often up to 28.7 µM), without a hit: top-dose activity change, negative = inhibition, most hits filed as inhibitors; further: potency means the concentration at half of the fitted maximal effect; on the % scale 0 is the no-effect control and ±100 the full control effect
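P. falciparum expressing integrated firefly luciferase grown in erythrocytes (2% hematocrit, 0.05% parasitemia final) with compounds for 96 hours at 37 C, 5% CO2. Growth inhibition read as loss of luminescence after adding luciferase detection reagent.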
Pf growth 48h: inhibits P. falciparum growth in the first generation, 48 h | 310,000 tested, 5.9% active | Potency, µM (highest dose often 28.7 µM), without a hit: top-dose activity change, negative = inhibition, usual class: inhibitors | AID 504832 | P. falciparum luciferase growth in erythrocytes, 48 h; further: potency means the concentration at half of the fitted maximal effect; on the % scale 0 is the no-effect control and ±100 the full control effect
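Parasite viability was followed by luminescence of a genomically integrated firefly luciferase. Cultures held 0.1% parasitemia at 2% hematocrit (final), incubated under 5% CO2 at 37 C.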
CHX counter: counter-screen hit for Shiga toxin inhibitors, cycloheximide | max response, % | 300,000 tested, 12% active | cell reporter, cycloheximide protein synthesis inhibition counterscreen | AID 2314; in the data active means max response mostly above about 13%, no sharp cut-off; inactive means mostly below about 14%; further: read at 38.3 µM for the half of the compounds with a filed dose; 0% is about no effect
* marks the source's active call; other numbers are inactive results; ? = inconclusive; · = no result given; + = active, no number; [ ] = remark or other dose. Unless noted, the call rests on the fitted dose curve; in most records, active means well fitted inhibition curve with a large enough effect; inconclusive means small, poorly fitted or top-dose-only effect, or another doubt; inactive means no such curve, though single readings can be large or run the other way.

SMILES | Shiga toxin inh | Pf growth 96h | Pf growth 48h | CHX counter
CN(C(=O)c1cc2c(=O)n3ccccc3nc2n1C)C1CCCCC1 | 105.4* | -22.1% | 103.4% | 62.3*
CCCOc1ccc(N2C(=O)CC(N(CCc3ccc(OC)c(OC)c3)C(=S)Nc3ccccc3)C2=O)cc1 (configuration not stated) | 15.5 | ? | 2.08µM* | 13.5
COc1ccc(OCCCC(=O)ON=C(N)c2ccccc2Cl)cc1 | · | 8.5% | 17.2% | ·
CCOC(=O)N1CCC(NC(=O)c2cc(C(=O)Nc3cccc(OC)c3)ccc2CO)CC1 | -6.7 | · | · | -5.1
O=c1c2ccccc2nc(/C=C/c2ccc(O)cc2)n1-c1ccccc1O | 19.3 | ? | 9.28µM* | 17.1
Cn1c(SCC(=O)NCc2ccco2)nnc1C1CCCC1 | -18.7 | 23.5% | 12.6% | -1.6
O=C(NNC(=O)c1ccc(Cl)nc1)c1ccncc1 | · | 0.8% | -12.8% | ·
Cc1ccc(NC(=O)c2cccc(C(=O)OC(C)C)n2)c(Br)c1 | 74.6* | ? | 10.0% | 22.9*
O=C(NCc1ccccn1)/C(=N/O)c1ccccc1 | 30.7* | ? | 53.5% | 36.5*
N[C@@H]1C[C@H]1c1ccccc1 | · | 10.5% | -11.3% | ·
CC(C)(C)c1ccccc1O | · | 45.7% | 31.6% | ·
O=C(NC(=S)Nc1ccccc1Cl)c1cncc(Br)c1 | -9.0 | 11.7µM* | 0.0% | -2.2
O=C(c1cc(-c2ccc(Cl)cc2Cl)on1)N1CCCCCC1 | 99.4* | 54.9% | 123.0% | 38.1*
COc1ccc(Cc2nnc(Nc3ccc(C)cc3)o2)cc1OC | -8.9 | ? | 2.94µM* | -2.7
Nc1nc(NCc2ccccc2)nc(Nc2cccc(F)c2)c1[N+](=O)[O-] | -12.7 | -2.4% | 5.8% | 0.1
COc1ccc(Nc2nc(N3CCCC3)nc3ccccc23)c(OC)c1 | 17.2 | · | 6.57µM* | -4.3
NC(N)=NCCC[C@H](N)C(=O)NCC(=O)N[C@@H](CC(=O)O)C(=O)N[C@@H](CO)C(=O)O | -3.9 | · | · | -12.0
CCOc1ccc(NC(=O)CSc2ncn[nH]2)cc1 | 11.2 | 11.7µM* | 24.2% | 18.1*
COC(=O)c1ccc(CNC(=O)C2CCC(=O)N(CCCc3ccccc3)C2)cc1 (configuration not stated) | -9.6 | -29.8% | 19.5% | 3.2
Cc1cc(NC(=S)Nc2ccc(C)c(Cl)c2)n[nH]1 | 133.3* | 19.1% | 32.7%[1.15 µM] | 67.8*
CCOC(=O)c1nnn(-c2nonc2N)c1-c1cccc2ccccc12 | -13.2 | 5.22µM* | 3.29µM* | -2.2
Cc1cc(Nc2ccccc2)nc(NCc2ccccc2)n1 | 16.8 | ? | 0.586µM* | 2.0
C=CCN1C=C2C(=O)C(C)(OC(=O)C3CCCC3)C(=O)C=C2C=C1c1ccsc1 (configuration not stated) | -5.4 | ? | ? | -3.2
COc1ccc(C(=O)NC2CCCCCC2)cc1S(=O)(=O)N1CCCc2ccccc21 | -4.1 | 10.4µM* | · | 10.6
C/C(CC(=O)Nc1cc(C)ccn1)=N\NC(=O)c1ccc(C(C)(C)C)cc1 | 23.8 | 27.5% | 21.4% | 1.5
SMILES | Shiga toxin inh | Pf growth 96h | Pf growth 48h | CHX counter
COc1ccc(C(=O)NCc2cccnc2)cc1S(=O)(=O)N1CCCc2ccccc21 | 29.6 | ? | ? | 19.4*
COc1ccc(CCNC(=O)CSc2nnc(-c3ccccc3)o2)cc1OC | -6.9 | -21.2% | -5.6% | -1.3
COc1ccc(N2CCCC2)c(NC(=O)c2ccc(Br)o2)c1 | 1.4 | 16.2% | -12.9% | -0.8
CCCCNc1cc(C)nc(NCc2ccccc2)n1 | 41.8 | 0.828µM* | 1.47µM* | 14.1
CC1(OC(=O)C2CCCC2)C(=O)C=C2C=C(c3ccsc3)N(Cc3ccccc3)C=C2C1=O (configuration not stated) | 15.9 | ? | 11.7µM* | -4.0
Cc1cc(C)n(-c2nc(Nc3ccccc3C(F)(F)F)nc(-n3nc(C)cc3C)n2)n1 | -5.8 | -107.6% | 4.15µM* | -4.2
COc1cc2cnc(-c3ccccc3)c(-c3cc(OC)c(OC)c(OC)c3)c2cc1OC | · | 3.7µM* | 10.4µM* | ·
COC(=O)CCCCCN1C(=O)NC(c2ccccc2)C(C(=O)OCc2ccccc2)=C1C (configuration not stated) | -13.6 | ? | -26.6% | -1.5
CCOC(=O)c1nn(-c2ccccc2)cc1O | 55.5* | 90.5% | 64.8% | 22.9*
O=c1cc(CSc2nc3ccccc3c(=O)[nH]2)c2ccc(O)cc2o1 | 26.2 | -18.2% | -15.7% | -1.3
CCn1c(SCc2ccccc2)nnc1C1CCN(S(=O)(=O)c2ccc(OC)cc2)CC1 | -1.5 | ? | ? | 7.2
Cc1ccc(S(=O)(=O)N2CCN(c3ncnc4sccc34)CC2)cc1C | · | 11.7µM* | 13.1µM* | ·
S=C(N/N=C/c1ccc(Cl)cc1)N1CCOCC1 | 97.4* | 46.5% | 53.9% | 41.0*
CCOC(=O)C1=C(C)NC(=S)N(C=O)C1c1ccccc1 (configuration not stated) | 4.3 | -2.4% | -10.1% | -2.9
O=C(C[n+]1ccc2ccccc2c1)c1ccc(NC(=O)c2ccccc2)cc1 | 22.0 | 50.8% | 13.1µM* | -4.0
Cc1ccccc1-c1nc(CN2CCCC2c2ccc(F)cc2)c(C)o1 (configuration not stated) | -10.1 | 16.6% | 10.4µM* | 0.7
COc1cccc(N(CC(=O)NC2CCCC2)C(=O)CCC(=O)Nc2cc(C)on2)c1 | -3.4 | ? | ? | -5.9
CCCCCN1C2=NCCN2c2ccccc21 | -6.9 | 8.28µM* | ? | -4.0
O=C1CN(C(=O)COC(=O)c2ccccc2Br)c2ccccc2N1 | · | 9.1% | -24.5% | ·
Cn1c2ccccc2c(=O)c2c(=O)n(C3CCCCC3)c(-c3ccco3)nc21 | -5.4 | 4.15µM* | 4.65µM* | -4.8
CCN(CC)C(=O)c1cc2c(=O)n3cccc(C)c3nc2s1 | 41.6 | 5.3% | 19.6% | 26.5*
COc1ccc(/C=C(/NC(=O)c2ccc(C)cc2)C(=O)N2CCCC2)cc1OC | 4.4 | -20.5% | 2.2% | -3.2
Cc1cc(C)cc(NC(=O)c2c(C)nc3ccccn23)c1 | 16.0 | 23.1% | -28.9% | 10.7
COc1ccc(OC)c(CN2CCN(C(=O)Cc3ccccc3)CC2)c1 | -1.7 | 11.7µM* | -1.1% | -1.2
CC(=O)Nc1ccc2c(c1)nc1n2CCSC1 | -42.2 | 24.1% | · | 1.1
SMILES | Shiga toxin inh | Pf growth 96h | Pf growth 48h | CHX counter
COc1cccc(CN2CCCCC2c2cccnc2)c1 (configuration not stated) | 64.6 | 9.9% | ? | -0.7
COc1ccc(C2=NN(C(=O)CCC(=O)O)C(c3ccc(F)cc3)C2)cc1 (configuration not stated) | 2.2 | 14.7µM* | -25.2% | 6.9
O=C(Nc1ccc(OC(=O)c2ccco2)cc1)c1ccco1 | 32.3* | ? | -22.9% | 18.2
CCOc1ccc(CCNC(=O)C2CCCN(S(=O)(=O)N3CC(C)CC(C)C3)C2)cc1OCC (configuration not stated) | -4.2 | 0.0% | ? | 1.7
Nn1c(COc2ccc(Cl)cc2)nc2ccccc2c1=O | + | -17.2% | 71.9% | 24.3*
COC(=O)CSc1nnc(-c2ccc(OC)cc2OC)o1 | -0.3 | 59.4% | -12.6% | -0.9
